D2 PAM-1 – human D2 receptor positive allosteric modulation; P14416; potentiation, % (no concentration beside the values); 360,000 compounds, 0.23% hits; DiscoveRx D2 beta-arrestin cells, luminescence, 90 min; 100% = 57 uM dopamine signal; in the data active = potentiation above about 50%; inconclusive = mostly about 30% to 49%
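D2 cells co-treated with compound plus 50 nM dopamine (EC20) for 90 min at 37 deg C to detect potentiation. Beta-arrestin recruitment was read as enzyme-fragment luminescence after 1 h at ambient temperature. Full response was set by 57 uM dopamine.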
D2 antag – D2 dopamine receptor (human) antagonism. HEK293 TREx D2 cells, calcium flux, dopamine EC80. inhibition, % at 10 µM. 340,000 compounds, 2% hits; in the data active = inhibition above about 30%; inactive = below that, where a call was filed
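Compounds are added to dye-loaded, induced HEK293 T-REx cells coupled to calcium release via D2; after a 3 min kinetic read an EC80 dopamine stimulus is given and fluorescence is recorded for 3 more min.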
D2 PAM-2 – positive allosteric modulators of human D2 dopamine receptor | HEK293 T-REx D2, calcium flux, EC20 dopamine potentiation | P14416 | potentiation, % at 10 µM | 340,000 compounds, 0.34% hits;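 active = potentiation over 3 SD above the plate norm, cut at about 30% in these data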
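Tetracycline-induced Hek293 Trex D2 cells, force-coupled to calcium, loaded with no-wash calcium dye. Compound added with 180 s kinetic read for agonism, then EC20 dopamine and a further 180 s read for potentiation.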
D2 ag-1 – agonists of human D2 dopamine receptor (beta-arrestin) | P14416 | DiscoveRx PathHunter D2 beta-arrestin, luminescence, 90 min; 100% = 57 uM dopamine signal | activation, % (test concentration not listed) | 360,000 compounds, 0.084% hits | AID 624465; in the data active = activation above about 40%; inconclusive = between about 15% and that limit
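Agonist mode: compounds alone added to overnight-plated D2 PathHunter cells for 90 min at 37 C, with 57 uM final dopamine (EC100) defining full response. Beta-arrestin recruitment detected by chemiluminescent reagent, read after 1 h at ambient temperature.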
D2 ag-2 – agonists of human D2 dopamine receptor | activation, % at 2 µM | HEK293 T-REx D2 cells, calcium flux agonist mode | 340,000 compounds, 0.53% hits | AID 485358 | P14416;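 active = activation over 3 SD above normal in the single-dose calcium agonist read, cut at about 30% in these data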
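Tetracycline-induced HEK293 T-REx cells with force-coupled D2 receptor, plated overnight at 30 C, loaded with no-wash calcium dye. After a 10 s baseline, compound was pin-added and calcium flux read kinetically for 180 s; calcium rises flagged agonists.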
D3 ag – activates human D3 dopamine receptor beta-arrestin recruitment; AID 720506; Potency, µM (doses to about 76.9 µM), hits mostly activators; DiscoveRx D3 beta-arrestin cells, luminescence, 90 min; 2,300 compounds, 4% hits; shares compounds with D2 ag-2; also: nearly all actives have a fitted effect of over 70% in size
Target sequence (P35462 whole entry, looked up): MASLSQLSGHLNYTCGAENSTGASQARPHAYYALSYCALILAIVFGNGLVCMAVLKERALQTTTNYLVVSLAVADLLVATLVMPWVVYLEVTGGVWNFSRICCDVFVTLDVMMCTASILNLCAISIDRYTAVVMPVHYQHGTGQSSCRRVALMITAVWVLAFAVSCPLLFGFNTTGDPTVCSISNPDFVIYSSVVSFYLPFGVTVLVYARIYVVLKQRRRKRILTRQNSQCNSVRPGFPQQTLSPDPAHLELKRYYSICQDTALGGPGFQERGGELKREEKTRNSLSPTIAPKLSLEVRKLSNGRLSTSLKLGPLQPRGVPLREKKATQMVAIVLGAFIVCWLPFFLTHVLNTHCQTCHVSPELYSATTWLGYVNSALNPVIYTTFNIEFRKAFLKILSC
D2 ag-3 – D2 receptor agonism, beta-arrestin counterscreen; 2,300 compounds, 5.9% hits; Potency, µM (highest dose often 76.9 µM), most hits filed as activators; DiscoveRx PathHunter D2 beta-arrestin, luminescence, 90 min; response scale: percent relative to full dopamine signal; AID 720507; shares compounds with D2 ag-2; also: nearly all actives have a fitted effect of over 70% in size
Hits are given with their value; - = inactive; ? = inconclusive; . = no result shown. Rows were chosen to be rich in hits. Some 2.4% of all compounds tested hit in one or more screens of this group. Unless noted, calls follow the shape of the dose curve; as a rule, active = well fitted activation curve with a large enough effect; inconclusive = small, poorly fitted or top-dose-only effect; inactive = flat fitted curve, though single readings scatter.

SMILES	D2 PAM-1	D2 antag	D2 PAM-2	D2 ag-1	D2 ag-2	D3 ag	D2 ag-3
Cc1cc(Oc2ccccc2)nc(SCC(=O)Nc2ccc(Cl)c(Cl)c2)n1	-	-	-	-	-	.	.
Cc1ccc(CN2CCN(CCCc3ccccc3)CC2CCO)cc1 (configuration not stated)	-	49	-	-	53	-	-
CCOc1ccc(NC(=S)C(C#N)=C2N(C)c3ccccc3N2C)cc1	-	-	.	-	-	.	.
COc1ccc(N/C(N)=N/c2nc(C)cc(C)n2)cc1	-	.	.	-	.	.	.
CC(Sc1nc2ccccc2[nH]1)C(=O)Nc1ccc2c(c1)OCCO2 (configuration not stated)	-	66	-	-	-	-	-
COc1ccc(CN2CCN(Cc3cc4ccccc4o3)CC2CCO)cc1C (configuration not stated)	-	-	-	?	66.5	-	-
COc1ccc(C(=O)N2CCC(N3CCN(c4ccccc4)CC3)CC2)cc1OC	-	-	-	-	40.8	-	-
Nc1nc(CN2CCN(c3ccc(F)cc3)CC2)nc(N2CCCc3ccccc32)n1	-	54	-	-	60	-	-
COc1ccc(/C=C/C(=O)N2CCN(c3ccccn3)CC2)cc1OC	-	-	-	-	-	-	-
C#CCOCCOCCOCCNc1nc(N2CCN(C(=O)CCCCCCCCCCNC(=O)[C@H]([C@@H](C)CC)n3cc(CCCCN=C(N)N)nn3)CC2)nc(N2CCN(C(=O)CCCCCCCCCCNC(=O)[C@H]([C@@H](C)CC)n3cc(CCCCN=C(N)N)nn3)CC2)n1	.	-	-	.	-	.	.
Cc1cc(NC(=O)CCC(=O)N(Cc2ccco2)C2(C(=O)NC3CCCCC3)CCCCC2)no1	-	-	-	-	-	.	.
Cc1cs/c(=N\N=C\c2ccccc2)n1Cc1ccco1	-	-	-	-	-	.	.
CCc1nnc(NC(=O)C(NS(=O)(=O)c2ccccc2)C(C)C)s1 (configuration not stated)	-	.	.	-	.	.	.
O=S(=O)(c1cc(Cl)ccc1Cl)N1CCc2ccccc21	-	37.4	-	-	61.1	-	-
CCOc1ccc(C(=O)C(CCC(CN(C)C)C(=O)c2ccc(OCC)cc2)CN(C)C)cc1 (configuration not stated)	-	37	-	-	-	-	-
COc1ccc(NS(=O)(=O)c2ccc(C)c(C(=O)NC3CCN(Cc4ccccc4)CC3)c2)cc1	-	-	-	-	-	.	.
COc1ccc(C(=O)Nc2cc(Cl)ccc2-n2cncn2)c(OC)c1OC	-	-	-	-	-	-	-
Cc1ccc2[nH]c3c(c2c1)CN(C(=O)CN1CCSCC1)CC3	.	-	-	.	-	.	.
CCCN(CCC)CCOc1cc(C)ccc1C(C)C	-	.	.	?	.	-	?
Cc1ccc(CN2C(=O)N(c3ccccc3)C(=O)C2CC(=O)Nc2ccccc2)cc1 (configuration not stated)	.	.	-	.	-	.	.
CC(Sc1n[nH]c(=O)n1Cc1ccccc1)C(=O)NCC1CCCO1 (configuration not stated)	-	-	-	-	-	.	.
CCOC(=O)N1CCc2[nH]c3ccc(C)cc3c2C1	-	-	-	-	-	-	-
Cc1cccc2sc(NC(=O)CSCc3ccccc3)nc12	-	-	-	-	44	-	-
Cc1ccc(S(=O)(=O)N2C[C@H]3[C@H]4C(=O)N(C5CCCCC5)C(=O)[C@H]4CC(=O)[C@H]3[C@@H]2c2cccc3ccccc23)cc1	-	.	.	-	.	.	.
COc1ccc(Nc2nc(N)nc(CN3CCN(c4ccc(F)cc4)CC3)n2)cc1	-	-	-	-	43	-	-
SMILES	D2 PAM-1	D2 antag	D2 PAM-2	D2 ag-1	D2 ag-2	D3 ag	D2 ag-3
CN(C)CCN(C)c1cc2c(c3c1ccn3C)C1CCC2O1 (configuration not stated)	-	.	.	-	.	.	.
Cc1ccc(C2(C)NC(=O)N(CCOc3ccccc3)C2=O)cc1 (configuration not stated)	-	-	-	-	-	.	.
O=C(O)C1C2C=CC(C2)C1C(=O)NCCc1ccccc1 (configuration not stated)	-	-	-	-	53	-	-
CC1CCCCC1NS(=O)(=O)CCNC(=O)c1ccccc1 (configuration not stated)	-	-	-	-	-	.	.
Cc1cccc(N/C=C/C(=O)c2cccs2)c1C	-	-	-	-	-	.	.
COc1cccc(C2CC(=O)Nc3cc(OC)c(OC)cc32)c1 (configuration not stated)	-	-	-	-	-	.	.
Cc1csc(Sc2ccc([N+](=O)[O-])cc2C(=O)OCC(=O)NC2CCCC(C)C2C)n1 (configuration not stated)	-	-	-	-	-	.	.
O=C(Cn1nnc(-c2ccccc2)n1)NNC(=O)c1ccc(Br)cc1	-	-	-	-	-	.	.
COc1cc(Cn2cnnn2)ccc1O	-	-	-	-	-	-	-
O=C(O)C1CCCN1S(=O)(=O)c1cc(Cl)ccc1Cl (configuration not stated)	-	-	-	-	-	.	.
O=C(Nc1ccccc1)Nc1cccc(NC(=O)Nc2ccccc2)c1F	-	-	-	-	-	.	.
CCOC(=O)C1CCN(Cc2ccc(C(=O)OC)cc2)CC1	-	-	-	-	-	.	.
CCOC(=O)COc1ccc2cc(C(=O)OCC)c(=O)oc2c1	-	-	-	-	-	.	.
Cc1ccc(S(=O)(=O)N2CCN(C(=O)c3n[nH]c4ccccc34)CC2)cc1	-	-	-	-	-	.	.
c1ccc(C2CCC(N3CCN(c4ccccc4)CC3)CC2)cc1 (configuration not stated)	-	-	-	-	64.0	-	-
Cc1ccc2c(c1)c(=O)c1ccccc1n2CCCC(=O)Nc1ccc(C)c(C)c1	.	.	-	.	-	.	.
O=C(COC(=O)c1ccc(F)c(S(=O)(=O)N2CCOCC2)c1)c1ccc(Cl)cc1	-	-	-	-	-	.	.
CNC(=O)c1ccc(NC(=O)CC2SC(N3CCCC3)=NC2=O)cc1 (configuration not stated)	-	38.5	-	-	-	-	-

High-throughput results as filed in PubChem.
